The values that follow come from ChEMBL document CHEMBL4808148, “HDAC6 screening dataset using tau-based substrate in an enzymatic assay yields selective inhibitors and activators” (2021).

As usually defined, the inhibition is the relative decrease from the control value, in per cent.

In all, about 5,600 compounds went through this assay and about 390 (7%) showed an effect of 50% or more. The sample holds strong results, similar compounds and a random draw of the others, so the mix is not that of the screen.

Assay [1] has as its target T1, Protein deacetylase HDAC6 (Homo sapiens) (UniProt Q9UBN7).
T1 sequence (whole entry): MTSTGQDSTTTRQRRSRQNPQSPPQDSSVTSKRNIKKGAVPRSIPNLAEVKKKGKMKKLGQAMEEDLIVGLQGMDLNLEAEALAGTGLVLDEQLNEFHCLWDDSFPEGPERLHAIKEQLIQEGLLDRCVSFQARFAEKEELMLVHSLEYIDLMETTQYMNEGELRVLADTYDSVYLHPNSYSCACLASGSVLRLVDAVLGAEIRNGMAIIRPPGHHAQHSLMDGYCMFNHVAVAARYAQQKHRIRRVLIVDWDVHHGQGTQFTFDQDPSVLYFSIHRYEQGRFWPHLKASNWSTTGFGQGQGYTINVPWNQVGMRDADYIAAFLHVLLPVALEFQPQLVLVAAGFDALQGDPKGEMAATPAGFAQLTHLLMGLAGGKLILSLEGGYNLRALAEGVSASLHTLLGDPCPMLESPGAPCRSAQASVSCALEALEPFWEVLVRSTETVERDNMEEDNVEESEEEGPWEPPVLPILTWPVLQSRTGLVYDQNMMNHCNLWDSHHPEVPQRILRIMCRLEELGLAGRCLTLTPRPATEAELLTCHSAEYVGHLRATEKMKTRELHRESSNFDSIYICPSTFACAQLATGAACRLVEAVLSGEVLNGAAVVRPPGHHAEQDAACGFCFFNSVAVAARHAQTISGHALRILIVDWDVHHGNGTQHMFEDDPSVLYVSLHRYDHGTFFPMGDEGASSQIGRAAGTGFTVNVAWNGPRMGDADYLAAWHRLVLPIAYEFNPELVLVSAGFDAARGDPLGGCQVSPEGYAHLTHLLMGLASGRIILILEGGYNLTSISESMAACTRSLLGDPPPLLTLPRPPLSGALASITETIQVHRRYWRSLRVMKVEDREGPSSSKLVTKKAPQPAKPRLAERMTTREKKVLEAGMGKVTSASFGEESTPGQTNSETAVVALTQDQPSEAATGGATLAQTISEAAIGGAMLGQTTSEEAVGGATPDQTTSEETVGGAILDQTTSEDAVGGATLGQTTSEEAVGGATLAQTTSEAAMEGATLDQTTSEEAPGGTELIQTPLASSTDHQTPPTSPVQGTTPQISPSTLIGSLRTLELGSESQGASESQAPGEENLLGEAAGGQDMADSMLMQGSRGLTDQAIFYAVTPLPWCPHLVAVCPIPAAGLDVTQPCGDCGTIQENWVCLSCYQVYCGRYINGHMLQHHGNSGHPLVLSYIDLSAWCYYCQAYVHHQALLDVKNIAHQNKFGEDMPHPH
The settings on record: at 10 µM.

In assay [2] the target is Protein deacetylase HDAC6 (Homo sapiens) (UniProt Q9UBN7). The note with it: at 10 µM. The source holds these as a separate data set.

As for `O=C1c2cccc(O)c2C(=O)c2c(O)cc(CO)cc21`, in assay [1], the inhibition was 53.1%.
Consider `OCCNC1CCCc2c1[nH]c1ccc(-c3ccccc3)cc21` (centres undefined), for which the inhibition in assay [1] is 59.1%.
Still for that read-out and setting: to `Cc1cccc(C)c1NC(=O)CN1CCCCCC1` belongs 16.5%; to `CC(=O)N1CCC(NC(=O)c2ccc(F)cc2)CC1`, 13.7%.
The same measure, in the same setting: to `Cn1cc(-c2ccc(F)c(C(F)(F)F)c2)nc1C1CCN(c2ncnc3[nH]ncc23)CC1` belongs 24%; to `O=C1c2ccccc2CCC1CNCCc1ccc(O)cc1` (centres undefined), 4.32%; to `CN1CCN(c2ccc3[nH]c(-c4ccc5[nH]c(-c6ccc(O)cc6)nc5c4)nc3c2)CC1`, 64%.
Consider `Cc1ccc(NC2=NCCN2)c(Cl)c1`, for which the inhibition in assay [1] was 7.22%.
Same read-out and setting: to `O=C1C(=Cc2cccnc2)C(=O)c2ccccc21` belongs 27.6%.
For the molecule `NC1=NC(=O)N([C@H]2C[C@H](O)[C@@H](CO)O2)CN1`, in assay [1], the inhibition is 19.8%.
Still for that read-out and setting: to `CC(C)(C)NCC(O)c1cc(Br)no1` (centres undefined) belongs 18.5%; to `O=C(CNC(=O)c1ccc(Cl)cc1)NO`, 42.6%.
Still for that read-out and setting: the result for `O=C(O)[C@@H](c1ccc(OCc2ccc3ccccc3n2)cc1)C1CCCC1` reads 93.6%; that for `Cc1cccc(Oc2cnc(=O)[nH]c2)c1`, 16.9%.
The same measure, in the same setting: to `Cc1ccc(=O)n(-c2ccc(O)cc2)c1` belongs 1.55%; to `CC(C)Oc1ccc(-c2nc(-c3cccc4c3CCC4NCCC(=O)O)no2)cc1C#N` (centres undefined), 25.6%; to `CC(=O)NS(=O)(=O)c1ccc(NC(=O)c2ccccc2C(=O)O)cc1`, -8.72%.
With `CCCN(CCC)C(=O)Cc1c(-c2ccc(Cl)cc2)nc2ccc(Cl)cn12`, the inhibition in assay [1] was -6.78%.
Still for that read-out and setting: to `CS(=O)(=O)c1ccc(-c2cnc(N)c(C(=O)Nc3ccccc3)n2)cc1` belongs 6.2%; to `O=C1C[C@@H](c2ccc(O)cc2)Oc2cc(O)cc(O)c21`, 73.8%.
On the same count and under the same terms, to `O=S(=O)(c1ccccc1F)N1CCOc2c(N3CCNCC3)cccc21` belongs 3.08%.
Still for that read-out and setting: to `Cn1ncnc1COc1nn2c(-c3c(F)cccc3F)nnc2cc1C1CCC1` belongs 3.27%; to `O=C(/C=C/c1ccc2ccc(C(F)(F)F)cc2n1)c1ccncc1`, 36.8%; to `CC(C)OC(=O)Nc1cccc(Cl)c1`, 81%.
`C[C@]12CCC(=O)C=C1CC[C@@H]1[C@@H]2[C@@H](O)C[C@]2(C)C(=O)CC[C@@H]12`: the inhibition in assay [1] turned out to be -0.5%.
Still for that read-out and setting: the result for `COC1[C@@H](O)[C@@H](O)C(O)[C@H](O)[C@H]1O` (some centres undefined) reads -3.32%.
Consider ESCIN, CHEMBL4594473, for which the inhibition in assay [2] amounted to 3.89%.
In the case of `O=C1N=C(N2CCOCC2)CN1c1ccc(Cl)cc1`, the inhibition in assay [1] was 8.65%.
On the same count and under the same terms, the result for `CN1[C@@H]2C[C@@H](O)C[C@H]1[C@@H]1O[C@@H]12` reads 91.4%; that for `C[C@@]1(O)[C@H](O)[C@@H](CO)O[C@H]1n1cnc2c(NC3CCCC3)nc(Cl)nc21`, -7.46%.
For `Fc1ccccc1CNCc1ccc(-c2ccnc3[nH]ccc23)cc1`, the inhibition in assay [1] was 44.7%.
Same read-out and setting: to `Cc1cc(Nc2ncnc3ccc(NC4=NC(C)(C)CO4)cc23)ccc1Oc1ccn2ncnc2c1` belongs -3.24%.
On the same count and under the same terms, the result for `NC/C(=C/F)CCc1ccc(F)cc1` reads 46.9%; that for `Cn1c(/C=C/C(=O)NO)ccc1/C=C/C(=O)c1cccc(F)c1`, 98.6%.
The same measure, in the same setting: the result for `CN[C@@H]1Cc2cccc3[nH]c(=O)n(c23)C1` reads 4.82%; that for `Cc1cccc(NC(=O)N[C@@H]2N=C(c3ccccc3)c3ccccc3N(C)C2=O)c1`, 10.7%; that for `C[C@H](/C=C/[C@H](C)C(C)(C)O)[C@H]1CC[C@H]2/C(=C/C=C3C[C@@H](O)C[C@H](O)C3)CCC[C@]12C`, 9.32%.
On to `COc1cc(OC)c(/C=C2/C(=O)Nc3ccccc32)c(OC)c1`, for which the inhibition in assay [1] is -6%.
The same measure, in the same setting: to `O=C(O)CCCCCCNC1c2ccccc2CCc2ccccc21` belongs 0.36%.
Still for that read-out and setting: the result for `Cn1cccc1/C=C1\C(=O)NC(=O)c2ccccc21` reads 61.5%; that for `CC(C)(C)c1cc(C(C)(C)C)c2c(c1)C(O)(C(F)(F)F)C(=O)O2` (racemic), -6.8%.
Still for that read-out and setting: to `O=C(c1cn(Cc2cncn2Cc2ccc(Br)cc2)cc1-c1cccc2ccccc12)N1CCOCC1` belongs -6.62%; to `O=C1C2CC=CCC2C(=O)N1SC(Cl)(Cl)Cl` (centres undefined), 59.5%; to `Cc1ccccc1OCC(O)CNCCOc1ccc(C(N)=O)cc1` (centres undefined), 0.61%.
With `O=C1C2CC3CC1CC(O)(C3)C2`, the inhibition in assay [1] is 26.7%.
The same measure, in the same setting: to `COc1cc(CN2CCN(c3ccc(F)cc3)CC2)cc(OC)c1OC` belongs 16.8%.
Still for that read-out and setting: the result for `CCCCCCCCCCCCCCCC(=O)OCCC1CCN(CCCN2c3ccccc3Sc3ccc(S(=O)(=O)N(C)C)cc32)CC1` reads 9.91%; that for `Cc1cc(C(=O)Nc2cccc(C(=O)Nc3cccc(C(F)(F)F)c3)c2)on1`, 16.4%; that for `Nc1nc(F)nc2c1ncn2[C@@H]1O[C@H](COP(=O)(O)O)[C@@H](O)[C@@H]1O`, -4.37%.
